Screens (PubChem BioAssay)
This excerpt belongs to a sample that is enriched for hits.
Methyltransferases: Primary Screen for Target Class Profiling of Small Molecule Inhibitors of Methyltransferases; AID 1745853, 2022; calls only at 40 µM; purified enzyme, MTase-Glo SAH luminescence; hits give low values; hit rate 3.9% among 25,000; call rule not given here
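Each enzyme was assayed with SAM and its substrate. SAH formation detected by MTase-Glo luminescence; single-point 40 uM screen[…].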
MTase-Glo counter: counter-screen for methyltransferase inhibitors: coupling enzymes without methyltransferase; shares compounds with Methyltransferases; MTase-Glo coupled enzymes, SAH conversion luminescence, no MTase; Potency, µM (top dose mostly 57.3 µM), usual class: inhibitors; hit rate 6% among 180; active means well fitted inhibition curve with a large enough effect
A number is an active result; 0 = inactive; + = active, no number.

SMILES	Methyltransferases	others
CC1=C2C3OC(=O)C(C)C3(O)CCC2(C)CCC1=O (stereo not given)	0
c1ccc(-c2[nH]nc3ncc(-c4cn[nH]c4)nc23)cc1	+	MTase-Glo counter=24.8µM
O=C(CSc1nnc2n(CCc3ccccc3)c(=O)c3ccccc3n12)NC1CCCCC1	0
COc1ccc(CN2C(=O)c3c(-n4cccc4)c4ccccc4n3CC2(C)C(=O)NC2CCCC2)cc1 (stereo not given)	0
O=C(NCc1ccc2c(c1)OCO2)c1ccc2c(=O)[nH]c3c(C(=O)NCC4CCCO4)sc(=S)n3c2c1 (stereo not given)	0
CCc1ccc(NC(=O)CSc2nnc3n(Cc4ccc(C)cc4)c(=O)c4ccccc4n23)cc1	0
CC(C)OCCCn1c(=O)c2ccccc2n2c(SCC(=O)Nc3ccc(C(C)C)cc3)nnc12	0
CC1(C)CC[C@]2(C(=O)O[C@@H]3O[C@H](CO)[C@@H](O)[C@H](O)[C@H]3O)CC[C@]3(C)C(=CCC4[C@@]5(C)C[C@@H](O)[C@H](O)C(C)(C)C5[C@H](O)C[C@]43C)[C@@H]2[C@@H]1O (stereo not given in full)	0
Cc1ccc(CN2CC(=O)N(Cc3cccc(F)c3)c3ccccc3S2(=O)=O)cc1	0
CC(C)OCCCn1c(=O)c2cc(Cl)ccc2n2c(SCc3cccc(Cl)c3)nnc12	0
O=C(NCCc1ccccc1)c1ccc2c(=O)nc3c(-c4ccc(Cl)cc4)n[nH]n3c2c1	0
O=C(CCc1nnc2n(Cc3ccc(F)cc3)c(=O)c3ccccc3n12)NCCN1CCOCC1	0
COc1ccccc1CNC(=O)C1(C)Cn2cnc(C(=O)NC3CCCC3)c2C(=O)N1C1CC1 (stereo not given)	0
Cc1cc(C)cc(N2C(=O)c3cc(C(C)(C)C)nn3CC2(C)C(=O)NCc2ccccc2)c1 (stereo not given)	0
COc1ccc(N2C(=O)c3cc4sccc4n3CC2(C)C(=O)NC2CCCCCC2)cc1OC (stereo not given)	0
C=C1C(=O)O[C@H]2[C@H]1[C@@H](OC(=O)/C(C)=C\C)C[C@]1(C)O[C@@H]1[C@H]1O[C@H]1C(=C)[C@H]2O	0
CCOC(=O)c1cc2n(n1)CC(C)(C(=O)NCCC(C)C)N(Cc1ccc(Cl)cc1)C2=O (stereo not given)	0
COc1cccc([S+](=O)([O-])N2CCC3(C2)N=C(c2cccnc2)C(=O)N3)c1 (stereo not given)	+	MTase-Glo counter=0
COc1ccc2cc3n(c2c1)CC(C)(C(=O)NCC1CCCO1)N(Cc1cccc(Cl)c1)C3=O (stereo not given)	0
CC/C(=C(\c1ccc(O)cc1)c1ccc(OCCNC)cc1)c1ccccc1	0
CC1(C(=O)NC2CCCCCC2)Cn2c(cc3occc32)C(=O)N1C1CCCCC1 (stereo not given)	0
COc1ccc(Cl)cc1S(=O)(=O)Nc1ccc2[nH]c(=O)[nH]c2c1	0
CCN1CCCC1CNC(=O)Cn1ccc2cc(S(=O)(=O)N3CCCCC3)ccc21 (stereo not given)	0
CC(C)CCNC(=O)C1(C)Cn2c(ccc2-c2ccco2)C(=O)N1CC(C)c1ccccc1 (stereo not given)	0
COc1ccc(C2Oc3c(OC)cc(CCCO)cc3C2COC2OC(CO)C(O)C(O)C2O)cc1OC (stereo not given)	0
SMILES	Methyltransferases	others
COc1ccccc1N1C(=O)CSc2c(c3ccccc3n2C)C1C(=O)NCc1ccccc1 (stereo not given)	0
OCC1(Cc2ccccc2)CCCN(Cc2cn[nH]c2-c2ccc(F)cc2)C1 (stereo not given)	+	MTase-Glo counter=0
COc1cccc(Nc2ccnc(-c3nnc(C)n3C3CCCCC3)c2)c1	+	MTase-Glo counter=0
COc1cccc(CN2CCCC3(CCN(c4cc(C)nc(N)n4)C3)C2)c1OC (stereo not given)	+	MTase-Glo counter=0
CN(C)CC1(O)CCC2(CCN(C(=O)c3cccn3C)CC2)CC1	+	MTase-Glo counter=5.4µM
CC1CCC(NC(=O)C2(C)Cn3c(ccc3-c3ccccc3)C(=O)N2Cc2ccccc2Cl)CC1 (stereo not given)	0
COc1ncccc1-c1cc2c(ccn2CC2CCN([S+](C)(=O)[O-])CC2)c(N2CCOCC2)n1	+	MTase-Glo counter=0
COc1ccc(NC(=O)CCc2nnc3n(Cc4ccc(F)cc4)c(=O)c4ccccc4n23)cc1	0
CCOC(=O)c1cc2n(n1)CC(C)(C(=O)NCCCOC)N(Cc1ccc3c(c1)OCO3)C2=O (stereo not given)	0
CCOC(=O)c1cc2n(n1)CC(C)(C(=O)NC1CCC(C)CC1)N(c1cccc(Cl)c1C)C2=O (stereo not given)	0
C[C@](N)(Cc1ccc(O)cc1)C(=O)O	0
COC1OC(=O)C2=C1C1(C)CCCC(C)(C)C1CC2O (stereo not given)	0
Cc1ccc(CNC(=O)C2(C)Cc3ccccc3C(=O)N2c2cccc(C)c2)cc1 (stereo not given)	0
COCCCNC(=O)c1cnc2n[nH]c(-c3ccccc3)c2n1	+	MTase-Glo counter=0
CC(C)c1cc2c(c(O)c1O)[C@@]13CCCC(C)(C)[C@@H]1[C@H](OC3=O)C2=O	0
Cc1nn2c(c1-c1cccnc1N1CCOCC1)N(C(=O)c1cc3ccccc3n1C)CCC2	0
COc1ccccc1N1C(=O)c2cc3ccccc3n2CC1(C)C(=O)NC1CCCCC1 (stereo not given)	0
N#Cc1cc(CN2CCCC(C(=O)Nc3cccc(-c4ccc(F)cc4)c3)C2)c[nH]1 (stereo not given)	+	MTase-Glo counter=0
COc1ncccc1-c1nccn2c(C3CN(Cc4ccccc4O)C3)ncc12	+	MTase-Glo counter=0
Cc1cc2c3c([nH]c2cc1S(=O)(=O)NCCN1CCN(c2ccccc2F)CC1)CCCC3=O	0
